Screening data deposited in PubChem by The Scripps Research Institute Molecular Screening Center.
This is a sample that favours compounds with a hit; in the whole collection about 4.1% have one here.
hcDAF-12 act: activators of H. contortus DAF-12 nuclear receptor; hit rate 1.4% among 370,000; activation, % at 6.8 µM; HEK293 hcDAF-12 lit1-tk-luc reporter, luminescence; 0% DMSO, 100% Δ7-dafachronic acid; AID 652067;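 active means activation above the mean of all tested compounds plus 3 SD, cut at about 5.5% in these data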
hgDAF-12 ag: hgDAF-12 agonism, primary luciferase screen; HEK293 GAL4-hgDAF12 UAS-luciferase reporter, agonist luminescence; normalized to butyrate control; hit rate 1.8% among 370,000; activation, % at 6.8 µM;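 active means activation above a cutoff set at the mean of all screened compounds plus 3 SD, cut at about 10% in these data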
ssDAF12 agonist: activators of S. stercoralis DAF-12 nuclear receptor; activation, % at 6.8 µM; HEK293 ssDAF-12/GRIP1 lit1-tk-luc reporter, luminescence; % of 3 µM dafachronic acid response; hit rate 1% among 370,000; AID 652126;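 active means activation above the mean over all tested compounds plus 3 SD, cut at about 0.9% in these data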
DAX1 inh-1: blocks DAX1 repression of SF-1 activated StAR promoter; hit rate 1.1% among 370,000; inhibition, % at 6.8 µM; AID 652010; HEK293T StAR-luciferase reporter, SF-1/DAX-1 repression relief;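 active means inhibition above the mean over all tested compounds plus 3 SD, cut at about 3.6% in these data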;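 further: higher inhibition means more luminescence from relief of DAX-1 repression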
DAX1 inh-2: inhibitors of human orphan nuclear receptor DAX1 (NR0B1); HEK293 Gal4-DAX1 luciferase reporter, luminescence; inhibition, % at 6.75 µM; hit rate 0.99% among 340,000; AID 504766;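 active means inhibition above the mean over all tested compounds plus 3 SD, cut at about 4.2% in these data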;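 further: inhibition shows as a rise in luminescence from relieved DAX1 repression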
Target sequence (P51843 207-470 limits assumed): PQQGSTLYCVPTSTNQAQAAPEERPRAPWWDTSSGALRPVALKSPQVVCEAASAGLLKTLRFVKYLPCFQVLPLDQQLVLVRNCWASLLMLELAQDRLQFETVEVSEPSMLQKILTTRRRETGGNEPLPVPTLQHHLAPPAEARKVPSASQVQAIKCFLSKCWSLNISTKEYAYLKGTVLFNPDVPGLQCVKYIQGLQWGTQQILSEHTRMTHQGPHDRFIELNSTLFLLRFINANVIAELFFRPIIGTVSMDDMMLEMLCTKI
A number is an active result.

O=C(NCc1ccccc1CN1CCCC1)C1CCN(C(=O)c2ccc(F)cc2)CC1 was read as hcDAF-12 act inactive, hgDAF-12 ag inactive, ssDAF12 agonist inactive, DAX1 inh-1 3.8 and DAX1 inh-2 inactive.
`O=C(CSc1nc2ccccc2[nH]1)c1c[nH]c2ccccc12` gave hcDAF-12 act inactive, hgDAF-12 ag inactive, ssDAF12 agonist inactive, DAX1 inh-1 inactive and DAX1 inh-2 inactive.
Screening CCOc1ccc(-n2c(COc3ccc(C)cc3)nnc2SCC(=O)Nc2ccc(F)c(F)c2)cc1 returned hcDAF-12 act inactive, hgDAF-12 ag inactive, ssDAF12 agonist inactive and DAX1 inh-1 inactive.
Screening O=C(Cc1ccc(Br)cc1)N1CCOCC1 returned hcDAF-12 act inactive, hgDAF-12 ag inactive, ssDAF12 agonist 0.9, DAX1 inh-1 inactive and DAX1 inh-2 inactive.
`Cc1sc2ncnc(NC(C)C(=O)O)c2c1C` (centres undefined) gave hcDAF-12 act inactive, hgDAF-12 ag inactive, ssDAF12 agonist inactive, DAX1 inh-1 inactive and DAX1 inh-2 5.3.
Nc1cc(N)nc(SCCOc2ccccc2F)n1 was read as hcDAF-12 act inactive, hgDAF-12 ag 11, ssDAF12 agonist inactive, DAX1 inh-1 inactive and DAX1 inh-2 inactive.
`CN1CCN(C(=S)c2ccc(-c3cccc([N+](=O)[O-])c3)o2)CC1` gave hcDAF-12 act 6.5, hgDAF-12 ag inactive, ssDAF12 agonist inactive, DAX1 inh-1 inactive and DAX1 inh-2 7.9.
`O=C(Nc1c(C(=O)O)[nH]c2ccccc12)NC1CCCCC1` gave hcDAF-12 act inactive, hgDAF-12 ag inactive, ssDAF12 agonist 1.2, DAX1 inh-1 inactive and DAX1 inh-2 inactive.
`Cc1ccc(C(=O)CSc2nc3ccc(C(=O)NCCN4CCCCC4)cc3c(=O)[nH]2)cc1` gave hcDAF-12 act 5.6, hgDAF-12 ag inactive, ssDAF12 agonist inactive, DAX1 inh-1 inactive and DAX1 inh-2 inactive.
C=CCN1C(=O)[C@@H](CC(=O)NCc2ccccc2)[C@]2(C(=O)OCC)CCCCC/C=C/12 was read as hcDAF-12 act inactive, hgDAF-12 ag inactive, ssDAF12 agonist inactive and DAX1 inh-1 inactive.
Screening COc1ccc(C(F)(F)F)cc1NC(=O)C(OC(=O)CNC(=O)c1ccccc1)c1ccccc1 (centres undefined) returned hcDAF-12 act inactive, hgDAF-12 ag inactive and ssDAF12 agonist inactive.
`C=Cn1cc[n+](CC(=O)c2cccs2)c1` gave hcDAF-12 act 5.6, hgDAF-12 ag inactive, ssDAF12 agonist inactive, DAX1 inh-1 inactive and DAX1 inh-2 inactive.
Screening CC(C)OC(=O)c1ccc(NC(=O)c2ccccc2)cc1 returned hcDAF-12 act inactive, hgDAF-12 ag inactive, ssDAF12 agonist inactive, DAX1 inh-1 inactive and DAX1 inh-2 inactive.
CCCCOc1ccc(C2CCC(C(C)=O)C(C)C2)cc1 (centres undefined) was read as hcDAF-12 act inactive, hgDAF-12 ag inactive, ssDAF12 agonist inactive, DAX1 inh-1 inactive and DAX1 inh-2 4.7.
For O=S1(=O)c2ccc(Br)cc2OC[C@H](Cc2ccccc2)N1Cc1cn(Cc2ccc(Cl)cc2)nn1 the results were hcDAF-12 act inactive, hgDAF-12 ag inactive, ssDAF12 agonist inactive and DAX1 inh-1 inactive.
O=C(CN1C(=O)NC2(CCCC2)C1=O)Nc1nc2ccccc2s1 was read as hcDAF-12 act 5.8, hgDAF-12 ag inactive, ssDAF12 agonist inactive, DAX1 inh-1 inactive and DAX1 inh-2 inactive.
c1ccc(-c2nnc(-c3ccccn3)nn2)nc1 was read as hcDAF-12 act inactive, hgDAF-12 ag 12.6, ssDAF12 agonist inactive, DAX1 inh-1 inactive and DAX1 inh-2 inactive.
For C=CCn1c(/N=C/c2ccc3c(c2)OCO3)nc2ccccc21 the results were hcDAF-12 act inactive, hgDAF-12 ag inactive, ssDAF12 agonist 1.2, DAX1 inh-1 inactive and DAX1 inh-2 inactive.
For c1cnc(SCC2CCCCC2)c(-c2nc3ccccc3[nH]2)c1 the results were hcDAF-12 act inactive, hgDAF-12 ag inactive, ssDAF12 agonist inactive and DAX1 inh-1 inactive.
N#C/C(=N\Nc1ccccc1)C(=N)N1CCCCC1 was read as hcDAF-12 act inactive, hgDAF-12 ag 12, ssDAF12 agonist inactive, DAX1 inh-1 inactive and DAX1 inh-2 inactive.
Screening CC(=O)Nc1ccc(-c2cc(-c3ccccc3)nc(-c3ccccc3)n2)cc1 returned hcDAF-12 act inactive, hgDAF-12 ag inactive, ssDAF12 agonist inactive, DAX1 inh-1 inactive and DAX1 inh-2 inactive.
Screening COc1cc2c(cc1NC(=O)CSc1nnc(-c3cccc(Cl)c3)n1-c1ccccc1)oc1ccccc12 returned hcDAF-12 act inactive, hgDAF-12 ag inactive, ssDAF12 agonist inactive and DAX1 inh-1 inactive.
`O=C1C=C(C2OC(CO)C(O)C2O)C(=O)N1` (centres undefined) gave hcDAF-12 act inactive, hgDAF-12 ag inactive, ssDAF12 agonist inactive, DAX1 inh-1 inactive and DAX1 inh-2 5.9.
For COc1ccc(-c2nnc(-c3ccccc3O)o2)cc1 the results were hcDAF-12 act inactive, hgDAF-12 ag 12, ssDAF12 agonist inactive, DAX1 inh-1 inactive and DAX1 inh-2 inactive.
For Cc1ccc(C)c(NC(=O)CSc2nnc(-c3ccccc3)o2)c1 the results were hcDAF-12 act inactive, hgDAF-12 ag inactive, ssDAF12 agonist inactive, DAX1 inh-1 inactive and DAX1 inh-2 inactive.
For Cc1ccc(C(=O)Nc2ccc3nc(C)sc3c2)o1 the results were hcDAF-12 act inactive, hgDAF-12 ag 11, ssDAF12 agonist inactive, DAX1 inh-1 4.0 and DAX1 inh-2 inactive.
CC(C)CN(C(=O)COC(=O)CCc1nc2ccccc2s1)c1c(N)n(Cc2ccccc2)c(=O)[nH]c1=O was read as hcDAF-12 act inactive, hgDAF-12 ag inactive, ssDAF12 agonist inactive, DAX1 inh-1 3.7 and DAX1 inh-2 inactive.
For Cc1nnc(NC(=O)c2ccc(Br)cc2)s1 the results were hcDAF-12 act inactive, hgDAF-12 ag inactive, ssDAF12 agonist inactive, DAX1 inh-1 inactive and DAX1 inh-2 inactive.
CN1CCCN(C(=O)c2cc3c(s2)CCCC3)CC1 was read as hcDAF-12 act inactive, hgDAF-12 ag inactive, ssDAF12 agonist inactive, DAX1 inh-1 inactive and DAX1 inh-2 inactive.
`COc1ccccc1CN1CCN(Cc2nc(-c3cccs3)no2)CC1` gave hcDAF-12 act inactive, hgDAF-12 ag inactive, ssDAF12 agonist inactive, DAX1 inh-1 inactive and DAX1 inh-2 inactive.
Screening CCN(CC)c1ccc([C@H]2[C@@H]3CCCC[C@]3(O)CCN2CC(=O)NCc2ccco2)cc1 returned hcDAF-12 act inactive, hgDAF-12 ag inactive, ssDAF12 agonist inactive, DAX1 inh-1 inactive and DAX1 inh-2 4.7.
Screening Cc1ccc(S(=O)(=O)NC2c3cccc4cccc(c34)C2Sc2nc(C)cc(C)n2)cc1 (centres undefined) returned hcDAF-12 act inactive, hgDAF-12 ag inactive, ssDAF12 agonist 1.4, DAX1 inh-1 inactive and DAX1 inh-2 inactive.
C[C@H](O)[C@@H]1C(=O)N2CCc3c([nH]c4c(-c5ccccc5)cccc34)[C@@H]2C[C@@H]1N(C)CC1CCCCC1 was read as hcDAF-12 act inactive, hgDAF-12 ag inactive, ssDAF12 agonist inactive and DAX1 inh-1 inactive.
Screening CCC(=O)N1N=C(c2ccc(Cl)cc2)CC1c1ccco1 (centres undefined) returned hcDAF-12 act inactive, hgDAF-12 ag inactive, ssDAF12 agonist inactive, DAX1 inh-1 inactive and DAX1 inh-2 5.8.
